Assay [1] has as its target Lysosomal acid glucosylceramidase (Homo sapiens) (UniProt P04062). The assay can be described thus: Glucocerebrosidase-p2 (AID 348; in the data active = potency below about 10 µM; also: potency is read from the fitted curve at half-maximal effect). Conditions: purified GBA, blue fluorogenic substrate, 40 min. In a few lines: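 Compounds titrated from 0.6 nM upwards against 0.2 nM enzyme in pH 5.9 citric acid/KH2PO4, taurocholate, tween-20; blue fluorogenic substrate 80 uM, 40 min room temperature, stopped and read Ex 365/Em 440 for AC50.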

In assay [2] the target is Cytochrome P450 1A2 (Homo sapiens) (UniProt P05177). Briefly: p450-cyp1a2 (AID 410; calls by dose curve; also: potency is read from the fitted curve at half-maximal effect). Conditions: recombinant CYP1A2, luciferin-ME demethylation, luminescence; series mostly up to 57 µM. In a few lines:
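Luminescent readout of luciferin formed from Luciferin-ME by human CYP1A2; data normalized against complete inhibition by 57 uM furafylline. Enzyme 20nM, substrate 100uM at Km, 100mM KPO4 buffer, 60 min reaction at room temperature.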

For assay [3], the target named is Glucocorticoid receptor (Homo sapiens) (UniProt P04150). The assay can be described thus: GR-GFP Redistribution (AID 450;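 active = compounds whose dose series gives a full or clear partial fitted curve of increased nuclear translocation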; also: potency is read from the fitted curve at half-maximal effect). Conditions: U2OS GR-GFP nuclear translocation, laser cytometry, 2 h.
Assay [4] shares this target. Briefly: GR-EFC Redistribution (AID 451; calls by dose curve; also: potency is read from the fitted curve at half-maximal effect). Particulars: CHO-K1 GR-EFC translocation, beta-gal luminescence, 2 h. The gist of the method: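 CHO-K1 cells expressing nuclear EA and GR-ED fragments of b-gal; compounds titrated up to 46 uM final, 2 h at 37 C. GR nuclear translocation read as complemented b-gal luminescence after 1 h RT detection.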
For assay [5], the target named is Mitogen-activated protein kinase 10 (Mus musculus) (UniProt Q61831). Briefly: JNK3 AlphaScreen Assay (AID 530; active = well fitted curve in either direction with a large enough effect, not every such curve was filed as active;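 also: kinase came from lysate of stimulated human HepG2 cells; signal reports phosphorylation of biotinylated GST-cJun 1-79 at Ser73 with 10 µM ATP; % is scaled to controls: 0 for no effect and ±100 for the full control effect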). Particulars: JNK3 lysate, c-Jun phosphorylation; series mostly up to 57.1 µM. In a few lines: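 Pre-activated (IL-1β/TNFα) JNK3 in HepG2 lysates phosphorylates biotin-GST-cJun(1-79), 10 uM ATP; anti-phospho-cJun(Ser73) AlphaScreen read at room temperature, pH 7.6 Tris buffer. Compounds pre-incubated 15 min as titrations.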

For assay [6], the target named is 3',5'-cyclic-AMP phosphodiesterase 4B (Homo sapiens) (UniProt Q07343). Briefly: qHTS Assay for Inhibitors of PDE-IV (AID 607; active = well fitted activation curve with a large enough effect in the main read-out, with a control signal flat, not every such curve was filed as active; also: % of control where 0% means no effect). Particulars: HEK293 ACTOne CNG channel cells, membrane potential fluorescence; series mostly up to 22.9 µM. The gist of the method:
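HEK293 ACTOne cells with CNG channel (1000/well), endogenous PDE4; membrane potential dye, compounds up to 22.9 uM final. Fluorescence Ex 535/Em 590; RO 20-1724 (100 uM final) as reference.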

Assay [7] concerns the target Cytochrome P450 3A4 (Homo sapiens) (UniProt P08684). Briefly: qHTS Assay for Activators of Cytochrome P450 3A4 (AID 885). Also: nearly all actives have a fitted effect of over 65% in size. Particulars: recombinant CYP3A4, Luciferin-PPXE luminescence, 60 min; series mostly up to 57.1 µM. The gist of the method:
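Human CYP3A4 (20 nM) with Luciferin-PPXE at 25 uM (its KM) in 200 mM KPO4; 10 min compound preincubation, then NADPH regeneration and 60 min reaction at RT. Luciferin read by luminescence; normalized to 57 uM ketoconazole full inhibition.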

The nature of assay [8]: qHTS Assay for Identification of Small Molecule Agonists for Hypoxia Response Element Signaling Pathway (AID 914; active = well fitted activation curve with a large enough effect in the signal ratio, with a control signal flat, not every such curve was filed as active; the % refers to the signal ratio; also: potency is read from the fitted curve at half-maximal effect). Particulars: ME-180 HRE-bla reporter, beta-lactamase ratio, CoCl2, 17 h; activation: stronger effect = higher value. The gist of the method: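 Reporter activity (beta-lactamase, CCF4 460nm/530nm ratio) in HRE-bla ME-180 cells is recorded after 17 h compound exposure with EC50 CoCl2 at 37 degrees Celsius. AC50 values come from titration data.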

The nature of assay [9]: qHTS Assay for Lipid Storage Modulators (AID 1519; calls by dose curve; also: potency is read from the fitted curve at half-maximal effect). Particulars: Drosophila S3 cells, BODIPY lipid droplet/cell ratio, laser cytometry, cells loaded with oleic acid; for activity change, negative = inhibition: at 57.5 µM (top of the series). In a few lines: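 Cells seeded at 5,000 per well were treated with compounds over a concentration series and loaded with oleic acid (400 uM, as added). Lipid droplet fluorescence (488 nm excitation, 500-530 nm channel) was read by laser-scanning cytometry and normalized to 20 uM Triacsin C.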

Assay [10] has as its target Dual specificity protein kinase CLK4 (Homo sapiens) (UniProt Q9HAZ1). The assay can be described thus: qHTS Assay for Inhibitors of CDC-like Kinase 4 (Kinase-Glo Assay) (AID 1770). Also: nearly all actives have a fitted effect of over 65% in size. Also: potency is read from the fitted curve at half-maximal effect. Conditions: recombinant Clk4, Kinase-Glo ATP depletion luminescence; series mostly up to 66.7 µM. The gist of the method:
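Substrate mix (RS peptide 100 uM, ATP 1 uM) dispensed, compound pinned in, then Clk4 added to 25 nM final. Incubated 4.5 h at RT; Kinase-Glo reagent added, luminescence read after 5 min.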

The target is the same in assay [11]. The assay can be described thus: qHTS Assay for Inhibitors of CDC-like Kinase 4 (ADP-Glo Assay) (AID 1771). Also: nearly all actives have a fitted effect of over 70% in size. Also: potency is read from the fitted curve at half-maximal effect. Conditions: recombinant CLK4, ADP-Glo luminescence; series mostly up to 80 µM. In a few lines:
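Luminescence from ADP-Glo reports ADP produced by 25 nM Clk4 acting on 100 uM RS repeat peptide with 1 uM ATP over 1 hr at room temperature; residual ATP is depleted before ADP is converted to ATP for detection.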

The target is the same in assay [12]. Briefly: qHTS Assay for Inhibitors of CDC-like Kinase 4 (ADP-FP Assay) (AID 1795). Also: nearly all actives have a fitted effect of over 60% in size. Also: potency is read from the fitted curve at half-maximal effect. Particulars: Transcreener ADP fluorescence polarization; series mostly up to 50 µM. The gist of the method: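 Clk4 6.25 nM; RS peptide 100 uM; ATP 1 uM; 25 mM Tris pH 7.5, 10 mM MgCl2; 1 h reaction. ADP detected via antibody/orange tracer FP displacement; TG003 positive control.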

Assay [13] has as its target Ubiquitin carboxyl-terminal hydrolase 1 (Homo sapiens) (UniProt O94782). The assay can be described thus: Inhibitors of USP1/UAF1: Pilot qHTS (AID 504865).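 Also: rhodamine fluorescence freed from ubiquitin-rhodamine substrate followed over time; top concentration of the series differs between compounds; % is scaled to controls: 0 for no effect and ±100 for the full control effect; nearly all actives have a fitted effect of over 35% in size.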 Conditions: purified USP1/UAF1, Ub-rhodamine cleavage fluorescence; series mostly up to 54.9 µM. In a few lines: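 In 50mM HEPES pH 7.8 containing 0.5mM EDTA, 1mM TCEP, 0.1 mg/ml BSA and 0.01% Tween-20, 1nM USP1/UAF1 is exposed to compound for 15 min, then Ub-Rho (150nM final) is added and fluorescence is read over time.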

Assay [14] can be described thus: Primary qHTS for small molecule stabilizers of the endoplasmic reticulum resident proteome: Secreted ER Calcium Modulated Protein (SERCaMP) assay (AID 1508630). Also: % is scaled to controls: 0 for no effect and ±100 for the full control effect. Conditions: SH-SY5Y GLuc-SERCaMP (Gaussia luciferase released on ER calcium loss) secretion, thapsigargin, luminescence; series mostly up to 38.4 µM. The gist of the method:
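GLuc-SERCaMP-expressing SH-SY5Y cells, pretreated 16 h with compound, are challenged with thapsigargin to empty ER calcium stores; after 4 h, coelenterazine is added directly to the medium and luminescence is imaged.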

Assay [15] can be described thus: AP1 Signaling Pathway (AID 357; active = well fitted curve in either direction with a large enough effect, not every such curve was filed as active;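 also: ME-180 reporter cells stimulated with EGF at its EC50 level; % is scaled to controls: 0 for no effect and ±100 for the full control effect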). Particulars: ME-180 AP-1-bla reporter, EGF-induced, beta-lactamase ratio, 5 h; at 7.69 µM (top of the series) unless noted. The gist of the method:
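A ratiometric CCF4 readout (405 nm excitation; 460 and 530 nm emission) quantified AP-1-driven beta-lactamase in ME-180 cells after 5 h with compound and EC50 EGF; AC50 values were derived for activators and inhibitors.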

Assay [16] is described as follows: Stat Signaling Pathway (AID 446; active = well fitted curve in either direction with a large enough effect, not every such curve was filed as active;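 also: ME-180 cervical cancer cells given 40 pM IL-6 alongside compound; SIE-controlled beta-lactamase reporter measured as 460/530 nm FRET emission ratio; % is scaled to controls: 0 for no effect and ±100 for the full control effect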). Particulars: ME-180 SIE beta-lactamase reporter, IL-6 stimulated, 5 h; at 7.69 µM (top of the series) unless noted. In a few lines: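 ME-180 cells carrying a SIE-driven beta-lactamase reporter are stimulated with 40 pM IL-6 for 5 h at 37C in the presence of compound. The 460/530 nm FRET substrate ratio is read after 2.5 h at RT. Data are normalised to 300 pM IL-6 and to 125 nM JAK inhibitor controls.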

A short description of assay [17]: NFAT Signaling Pathway (AID 444; active = well fitted curve in either direction with a large enough effect, not every such curve was filed as active). Particulars: Jurkat NFAT-bla M1, carbachol, beta-lactamase ratio, 5 h; at 7.69 µM (top of the series) unless noted. In a few lines: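 Jurkat cells with NFAT-driven β-lactamase reporter and co-expressed M1 receptor, stimulated with carbachol (final 1 uM, ~EC50), compound titration, 5 h at 37 °C. CCF4 loaded 1 h at RT; 460/530 nm ratio gave %activity and AC50.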

The mark [18] stands for this setting: measured here: cell count channel max response.
Setting [19] is: measured here: lipid channel max response.

Results filed as inconclusive are left out. Activity calls are given as the source filed them. Unless noted, calls follow the shape of the dose curve; as a rule, active = well fitted curve in the direction sought with a large enough effect; inconclusive = small, poorly fitted or top-dose-only effect, or another doubt; inactive = no such curve, though single readings can be large; an effect the other way counts as inactive or inconclusive. Bounds are passed on as bounds.

Chain of 3',5'-cyclic-AMP phosphodiesterase 4B (Homo sapiens) (Q07343 whole entry, looked up): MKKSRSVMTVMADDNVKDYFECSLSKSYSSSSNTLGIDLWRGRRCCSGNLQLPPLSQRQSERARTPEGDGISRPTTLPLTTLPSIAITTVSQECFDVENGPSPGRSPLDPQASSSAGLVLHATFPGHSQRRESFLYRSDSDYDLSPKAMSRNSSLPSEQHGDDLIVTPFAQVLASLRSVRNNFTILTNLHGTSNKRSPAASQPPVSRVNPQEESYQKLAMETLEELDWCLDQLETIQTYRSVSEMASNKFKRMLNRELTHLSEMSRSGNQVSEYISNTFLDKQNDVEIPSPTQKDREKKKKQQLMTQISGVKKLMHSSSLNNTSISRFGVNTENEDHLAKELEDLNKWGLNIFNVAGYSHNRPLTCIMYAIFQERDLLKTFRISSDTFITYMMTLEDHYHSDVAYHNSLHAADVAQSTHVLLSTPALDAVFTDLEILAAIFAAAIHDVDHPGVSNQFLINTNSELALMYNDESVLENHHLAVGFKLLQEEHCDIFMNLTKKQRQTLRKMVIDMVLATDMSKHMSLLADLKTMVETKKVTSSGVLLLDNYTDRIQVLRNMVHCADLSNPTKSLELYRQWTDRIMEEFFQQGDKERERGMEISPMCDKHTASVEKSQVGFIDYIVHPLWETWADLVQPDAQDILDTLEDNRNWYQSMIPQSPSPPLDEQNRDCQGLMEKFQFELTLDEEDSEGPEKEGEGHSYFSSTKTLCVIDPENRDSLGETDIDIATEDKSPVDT
Chain of Dual specificity protein kinase CLK4 (Homo sapiens) (Q9HAZ1 whole entry, looked up): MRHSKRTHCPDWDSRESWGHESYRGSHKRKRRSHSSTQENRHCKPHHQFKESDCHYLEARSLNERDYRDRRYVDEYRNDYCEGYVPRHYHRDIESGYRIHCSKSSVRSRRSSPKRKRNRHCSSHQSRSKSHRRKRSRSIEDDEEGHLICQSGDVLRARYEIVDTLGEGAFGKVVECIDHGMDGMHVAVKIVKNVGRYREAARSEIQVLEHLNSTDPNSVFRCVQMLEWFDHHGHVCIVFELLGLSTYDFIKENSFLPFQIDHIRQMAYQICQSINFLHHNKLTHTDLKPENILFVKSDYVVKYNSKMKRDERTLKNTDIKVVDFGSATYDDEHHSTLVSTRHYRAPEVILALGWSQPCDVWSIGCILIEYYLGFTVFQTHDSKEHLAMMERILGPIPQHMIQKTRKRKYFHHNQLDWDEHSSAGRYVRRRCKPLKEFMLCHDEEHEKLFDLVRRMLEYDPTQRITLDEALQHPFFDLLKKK
Chain of Glucocorticoid receptor (Homo sapiens) (P04150 whole entry, looked up, the tested form may be a part): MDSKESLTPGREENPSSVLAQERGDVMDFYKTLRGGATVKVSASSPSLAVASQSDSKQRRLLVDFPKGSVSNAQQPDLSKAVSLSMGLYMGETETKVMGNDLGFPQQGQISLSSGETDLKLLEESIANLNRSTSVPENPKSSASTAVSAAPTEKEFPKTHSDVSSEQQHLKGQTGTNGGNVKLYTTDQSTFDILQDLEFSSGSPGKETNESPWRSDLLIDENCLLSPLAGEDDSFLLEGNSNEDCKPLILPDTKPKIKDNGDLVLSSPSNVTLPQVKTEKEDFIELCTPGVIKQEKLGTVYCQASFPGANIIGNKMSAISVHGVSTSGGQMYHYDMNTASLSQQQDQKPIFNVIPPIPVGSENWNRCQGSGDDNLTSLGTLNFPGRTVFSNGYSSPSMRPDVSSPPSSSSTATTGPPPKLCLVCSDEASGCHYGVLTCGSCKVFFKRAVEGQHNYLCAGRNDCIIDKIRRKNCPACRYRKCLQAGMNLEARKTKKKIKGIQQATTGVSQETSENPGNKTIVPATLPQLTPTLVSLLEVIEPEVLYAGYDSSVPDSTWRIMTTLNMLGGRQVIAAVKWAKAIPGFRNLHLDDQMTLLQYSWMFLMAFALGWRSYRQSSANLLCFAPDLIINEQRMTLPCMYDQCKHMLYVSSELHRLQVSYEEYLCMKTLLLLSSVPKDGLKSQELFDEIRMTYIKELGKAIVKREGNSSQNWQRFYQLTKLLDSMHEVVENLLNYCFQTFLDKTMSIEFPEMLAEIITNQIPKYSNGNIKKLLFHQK
Chain of Ubiquitin carboxyl-terminal hydrolase 1 (Homo sapiens) (O94782 whole entry, looked up): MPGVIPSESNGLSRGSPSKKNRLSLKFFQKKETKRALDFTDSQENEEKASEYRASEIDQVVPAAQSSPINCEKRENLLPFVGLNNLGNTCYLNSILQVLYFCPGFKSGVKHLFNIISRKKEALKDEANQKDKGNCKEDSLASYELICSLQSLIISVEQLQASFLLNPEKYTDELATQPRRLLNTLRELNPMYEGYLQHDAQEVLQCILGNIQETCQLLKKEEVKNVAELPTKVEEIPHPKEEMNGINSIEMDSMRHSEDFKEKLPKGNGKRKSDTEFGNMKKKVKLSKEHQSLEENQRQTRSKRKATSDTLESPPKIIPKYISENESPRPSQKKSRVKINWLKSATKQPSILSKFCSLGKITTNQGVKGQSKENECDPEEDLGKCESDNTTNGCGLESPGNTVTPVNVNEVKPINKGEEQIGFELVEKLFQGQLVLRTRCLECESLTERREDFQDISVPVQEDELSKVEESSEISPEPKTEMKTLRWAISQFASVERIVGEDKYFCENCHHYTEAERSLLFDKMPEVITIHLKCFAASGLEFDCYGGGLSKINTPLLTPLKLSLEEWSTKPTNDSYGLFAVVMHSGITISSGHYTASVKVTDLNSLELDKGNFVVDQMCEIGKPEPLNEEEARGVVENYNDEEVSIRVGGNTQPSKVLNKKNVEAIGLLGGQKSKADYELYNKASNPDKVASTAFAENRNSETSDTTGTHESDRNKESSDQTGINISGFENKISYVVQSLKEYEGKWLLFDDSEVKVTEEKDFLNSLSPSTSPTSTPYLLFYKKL
Chain of Lysosomal acid glucosylceramidase (Homo sapiens) (P04062 whole entry, looked up): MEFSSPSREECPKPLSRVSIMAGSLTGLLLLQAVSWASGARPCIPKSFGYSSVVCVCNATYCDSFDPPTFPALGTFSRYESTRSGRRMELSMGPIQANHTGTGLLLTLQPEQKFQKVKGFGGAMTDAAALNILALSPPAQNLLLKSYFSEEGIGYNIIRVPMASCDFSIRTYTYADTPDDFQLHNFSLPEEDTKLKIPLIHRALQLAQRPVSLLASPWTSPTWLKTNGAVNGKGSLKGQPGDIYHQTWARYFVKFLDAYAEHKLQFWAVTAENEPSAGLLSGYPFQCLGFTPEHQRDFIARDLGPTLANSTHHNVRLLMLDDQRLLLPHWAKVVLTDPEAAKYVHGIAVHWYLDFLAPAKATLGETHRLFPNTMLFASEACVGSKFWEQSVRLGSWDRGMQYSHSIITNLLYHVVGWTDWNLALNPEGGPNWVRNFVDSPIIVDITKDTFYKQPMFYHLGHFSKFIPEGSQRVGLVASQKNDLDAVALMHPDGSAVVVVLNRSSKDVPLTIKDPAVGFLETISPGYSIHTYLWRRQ
Chain of Cytochrome P450 3A4 (Homo sapiens) (P08684 whole entry, looked up): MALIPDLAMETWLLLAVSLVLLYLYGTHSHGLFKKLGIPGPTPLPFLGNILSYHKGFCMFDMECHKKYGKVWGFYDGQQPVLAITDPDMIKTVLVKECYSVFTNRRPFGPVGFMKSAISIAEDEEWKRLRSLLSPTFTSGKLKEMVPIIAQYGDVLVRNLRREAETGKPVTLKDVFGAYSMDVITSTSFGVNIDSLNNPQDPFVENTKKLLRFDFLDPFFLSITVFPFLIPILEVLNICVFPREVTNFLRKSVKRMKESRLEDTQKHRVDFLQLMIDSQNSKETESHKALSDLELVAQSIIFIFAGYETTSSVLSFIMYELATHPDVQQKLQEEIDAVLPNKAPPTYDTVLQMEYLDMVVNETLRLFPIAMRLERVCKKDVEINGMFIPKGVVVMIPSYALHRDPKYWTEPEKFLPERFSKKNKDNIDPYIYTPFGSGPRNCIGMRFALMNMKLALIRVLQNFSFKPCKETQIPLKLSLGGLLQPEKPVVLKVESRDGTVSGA
Chain of Cytochrome P450 1A2 (Homo sapiens) (P05177 whole entry, looked up): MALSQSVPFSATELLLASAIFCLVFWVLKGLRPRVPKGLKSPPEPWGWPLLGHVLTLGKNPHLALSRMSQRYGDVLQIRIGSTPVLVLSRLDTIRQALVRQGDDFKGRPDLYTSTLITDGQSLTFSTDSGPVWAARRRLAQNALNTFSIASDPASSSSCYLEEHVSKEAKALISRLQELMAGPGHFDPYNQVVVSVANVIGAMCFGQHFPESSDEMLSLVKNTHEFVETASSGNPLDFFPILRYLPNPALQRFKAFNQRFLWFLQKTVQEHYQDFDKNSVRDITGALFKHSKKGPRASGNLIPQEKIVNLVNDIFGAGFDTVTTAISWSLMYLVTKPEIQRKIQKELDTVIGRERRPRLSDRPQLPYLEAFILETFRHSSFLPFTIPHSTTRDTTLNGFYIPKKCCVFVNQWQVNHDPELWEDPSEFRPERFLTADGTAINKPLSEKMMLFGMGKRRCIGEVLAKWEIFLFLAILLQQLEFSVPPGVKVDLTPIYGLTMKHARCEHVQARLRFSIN

As for `Cn1c(=O)c(-c2cccs2)nc2cnc(N3CCNCC3)nc21`, the Potency is > 11.4 µM (inactive) in assay [1]; 10 µM (active) in assay [2]; > 9.22 µM (inactive) in assay [3]; > 46 µM (inactive) in assay [4]; 3.16 µM (active) in assay [8]. Also, in assay [5], the compound was called inactive. For the same compound, the Potency result in assay [6], in assay [7], in [10], in assay [11], in assay [12] and in assay [13] was “inactive” throughout. Also, the Potency result in assay [14] was “inactive”. For the same compound, in assay [9], the activity change, negative = inhibition is 4.59% (inactive). Further, the values for the max response in [9] (setting [18]) and in [9] (setting [19]) were 15.4% and 18.9%, respectively.

With `Cc1cnc(CNc2ncnc3ccc(-c4ccoc4)cc23)cn1`, the Potency in assay [1] is > 11.4 µM (inactive); in [3], > 46 µM (inactive); in assay [4], > 46 µM (inactive); in [10], 0.251 µM (active); in assay [11], 0.224 µM (active); in [12] it was 0.224 µM (active). Moreover, the activity change, negative = inhibition in assay [15] is -14.2% (inactive); in assay [9], 0.59% (inactive). Moreover, in [16], the activity, negative = inhibition was -13.1% (inactive). Also, the compound was classed as inactive in assay [5]. Also, the Potency result in assay [6], in [13] and in [14] was “inactive” throughout. Also, the max response turned out to be 20.6% in [9] (setting [18]) and 16.4% in assay [9] (setting [19]).

As for `COc1cccc(Nc2ncc3nc(CCc4ccccc4)c(=O)n(C)c3n2)c1`, the Potency in [1] was > 11.4 µM (inactive); in [3], > 9.22 µM (inactive); in assay [4], > 46 µM (inactive). Also, the activity change, negative = inhibition in [17] was 21.6% (inactive); in [9], -10% (inactive). Further, the activity, negative = inhibition in assay [16] is -7.18% (inactive). Further, the compound was called inactive in [5]. Also, the max response is 27.3% in assay [9] (setting [18]) and 12.3% in assay [9] (setting [19]). For the same compound, the Potency entry in [10], in [11], in [12], in assay [13] and in [14] was “inactive” in each case.

Take `O=c1c(-c2ccccc2)nc2cnc(Nc3ccccc3)nc2n1Cc1cccs1`: the figures for the Potency in assay [1], in [3] and in assay [4] were > 11.4 µM (inactive), > 9.22 µM (inactive) and > 46 µM (inactive), respectively. The activity change, negative = inhibition in [15] is -15.4% (inactive); in assay [9], -3.34% (inactive). For the same compound, the compound was called inactive in [5]. In addition, the values for the max response in [9] (setting [18]) and in [9] (setting [19]) were 8.31% and 4.81%, respectively. For the same compound, the Potency result in assay [10], in assay [11], in assay [12], in assay [13] and in assay [14] was “inactive” each time.

For the compound `CN(C)Cc1ccccc1-c1nc(NC2CCNCC2)c2ccccc2n1`, the Potency in [1] was > 11.4 µM (inactive); in [3] it was > 46 µM (inactive); in assay [4] it was > 46 µM (inactive). In addition, the activity change, negative = inhibition in [15] was 24.8% (inactive); in assay [17] it was -15% (inactive); in assay [9], 2.42% (inactive). For the same compound, the compound was called inactive in assay [5]. Moreover, the Potency entry in [6], in [10], in [11], in assay [12], in [13] and in [14] was “inactive” throughout. Moreover, the figures for the max response in assay [9] (setting [18]) and in assay [9] (setting [19]) were 8.01% and 7.24%, respectively.

Take `COc1ccc(-c2nc3cnc(Nc4ccccc4)nc3n(C[C@H]3CCCO3)c2=O)cc1`: the Potency in assay [1] is > 11.4 µM (inactive); in assay [3], > 9.22 µM (inactive); in assay [4], > 46 µM (inactive); in [9] it was 11.2 µM (active). For the same compound, the activity change, negative = inhibition in [15] was 26.1% (inactive). In addition, the result in assay [5] was inactive. In addition, the max response in assay [9] (setting [18]) is 2.79%; in assay [9] (setting [19]) it was -87.2%. Further, the Potency result in [10], in [11], in assay [12], in assay [13] and in [14] was “inactive” each time.

Turning to `Cc1nc2cnc(N3CCOCC3)nc2n(C2CC2)c1=O`, the Potency in assay [1] was > 11.4 µM (inactive); in assay [4] it was > 46 µM (inactive). Moreover, the values for the activity change, negative = inhibition in [15], in assay [17] and in assay [9] were -11.6% (inactive), -11.7% (inactive) and 7% (inactive), respectively. The activity, negative = inhibition in assay [16] was -3.09% (inactive). Further, the compound was called inactive in [5]. Moreover, the Potency result in [6], in assay [7], in assay [10], in [11], in assay [12] and in [13] was “inactive” in each case. Moreover, the Potency result in assay [14] was “inactive”. For the same compound, the max response in assay [9] (setting [18]) amounted to 18%; in assay [9] (setting [19]), 23.9%.
